Source: PubChem BioAssay
Calls of active or inactive are those of the source.

How the values were obtained:
[1] = tested on: PRMT1 (protein arginine N-methyltransferase 1); assay: small molecules binding arginine methyltransferase PRMT1 – biochemical, small-molecule microarray, 635 nm fluorescence, primary screen (AID 1088); conditions: higher = more signal;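 also: binding of Prmt1 protein to compounds spotted on small-molecule microarray slides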
[2] = growth effects on S. cerevisiae YJM789 – YJM789 clinical isolate, OD600, 24 h, basal, primary screen (AID 1089); conditions: higher = more signal, called active from +8 up or from −8 down;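 also: growth of clinical yeast isolate S. cerevisiae YJM 789 seeded 1000 cells per well; test concentration not given here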
[3] = S. pombe growth modifiers, basal conditions – strain 972, OD600, 24 h, no modulator, primary screen (AID 1090);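 also: basal condition with compound alone and no growth modifier present; test concentration not given here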; conditions: S. pombe 972 growth, higher = more signal, called active from +8 up or from −8 down
[4] = budding yeast growth modifiers under rapamycin – strain BY4716, OD600, 96 h, primary screen (AID 1091); also: test concentration not given here; conditions: S. cerevisiae BY4716 + rapamycin, higher = more signal, called active from +8 up or from −8 down
[5] = biological target: Torsin-1A-interacting protein 2 (Homo sapiens) (UniProt Q8NFQ8); assay: small molecules binding lysate-expressed LULL1 – cell lysate, human LULL1 lysate, 635/667 nm fluorescence, primary screen (AID 1092); conditions: small-molecule microarray, hLULL1 lysate binding, 635 nm fluorescence; higher = more signal;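 also: probe is lysate of COS7 cells overexpressing human LULL1; score merges per-feature 667 nm fluorescence with signal-to-noise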
[6] = optical density change of DRC41 E. coli – strain DRC41, OD650, 24 h, E. coli filamentation project, primary screen (AID 1093);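 also: MC1000 strain lacking acrAB efflux and sulA so SOS filamentation is blocked; test concentration not given here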; conditions: E. coli DRC41 growth, higher = more signal, called active from +8 up or from −8 down
[7] = probe aLefty2 binding to arrayed compounds – biochemical, biotinylated probe, 635/667 nm fluorescence, primary screen (AID 1094); conditions: small-molecule microarray, higher = more signal;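 also: score merges spot fluorescence near 667 nm with spot signal-to-noise ratio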
[8] = tested on: Noggin (protein binding on small-molecule microarray); assay: small molecules binding Noggin protein – biochemical, 635/667 nm fluorescence, primary screen (AID 1095); conditions: 635 nm fluorescence, higher = more signal;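 also: score merges 667 nm feature fluorescence with signal to noise over triplicate slides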
[9] = biological target: Neurogenic locus notch homolog protein 3 (Homo sapiens) (UniProt Q9UM47); assay: small molecules binding NOTCH3 protein – biochemical, 635/667 nm fluorescence, primary screen (AID 1096); conditions: small-molecule microarray, 635 nm fluorescence, higher = more signal
[10] = probe aEGFR binding to arrayed compounds – biochemical, biotinylated probe, 635/667 nm fluorescence, primary screen (AID 1097); conditions: small-molecule microarray, higher = more signal;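 also: probe is a biotinylated anti-EGFR antibody binding compounds printed on slides; score combines fluorescence near 667 nm and signal to noise of each spot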
[11] = tested on: Plasmodium falciparum Sir2 (PF13_0152, Sir2A); assay: Plasmodium falciparum Sir2A binding compounds – biochemical, small-molecule microarray, 635 nm fluorescence, primary screen (AID 1098); conditions: fluorescence 635 nm, higher = more signal;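 also: score merges spot fluorescence intensity with its signal-to-noise ratio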
[12] = probe aDKK1 binding to arrayed compounds – biochemical, biotinylated probe, 635/667 nm fluorescence, primary screen (AID 1099); conditions: small-molecule microarray, higher = more signal;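 also: score merges 667nm spot fluorescence with signal to noise across triplicate slides; reference of the scale not given here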
[13] = probe aCHRDL2 binding to arrayed compounds – biochemical, biotinylated probe, 635/667 nm fluorescence, primary screen (AID 1100); conditions: small-molecule microarray, higher = more signal
[14] = change in splice reporter luminescence, either direction, cell-based, HEK293, spliceosome inhibition project, primary screen (AID 1101); conditions: HEK293 splicing luciferase reporter, 24 h, higher = more signal, called active from +8 up or from −8 down;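 also: HEK293 cells carrying a splicing-competent luciferase reporter gene; test concentration not given here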
[15] = biological target: Fibroblast growth factor 10 (Homo sapiens) (UniProt O15520); assay: compounds binding fibroblast growth factor 10 – biochemical, small-molecule microarray, 635 nm fluorescence, primary screen (AID 1102); conditions: FGF10 binding, fluorescence 635 nm, higher = more signal
[16] = tested on: glycogen synthase kinase-3 (GSK3A per assay name; protocol says GSK3B); assay: compounds binding glycogen synthase kinase-3 – biochemical, small-molecule microarray, 635 nm fluorescence, GSK3A, primary screen (AID 1103); conditions: fluorescence 635 nm, higher = more signal; also: the record names both GSK3A and GSK3B
[17] = biological target: Epidermal growth factor receptor (Homo sapiens) (UniProt P00533); assay: compounds binding epidermal growth factor receptor – biochemical, small-molecule microarray, 635 nm fluorescence, primary screen (AID 1104); conditions: EGFR binding, higher = more signal;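 also: score merges 667 nm emission intensity with spot signal to noise over triplicate slides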
[18] = biological target: Follistatin-related protein 3 (Homo sapiens) (UniProt O95633); assay: compounds binding follistatin-related protein 3 – biochemical, small-molecule microarray, 635 nm fluorescence, primary screen (AID 1105); conditions: FSTL3 binding, higher = more signal;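 also: score merges emission near 667 nm and signal to noise per printed spot across three slides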
[19] = biological target: Dickkopf-related protein 1 (Homo sapiens) (UniProt O94907); assay: small molecules binding DKK1 protein – biochemical, small-molecule microarray, 635 nm fluorescence scan, primary screen (AID 1106); conditions: higher = more signal;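 also: score merges emission near 667 nm with signal to noise over three replicate slides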
[20] = tested on: Inhibin beta A chain (activin A); assay: small molecules binding activin A – biochemical, small-molecule microarray, 635 nm fluorescence scan, primary screen (AID 1107); conditions: INHBA, higher = more signal;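 also: mouse activin A protein probed at 4.33 µg/mL on printed slides; score merges bound-protein fluorescence near 667 nm with spot signal-to-noise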

Sequence of Torsin-1A-interacting protein 2 (Homo sapiens) (Q8NFQ8 whole entry, looked up): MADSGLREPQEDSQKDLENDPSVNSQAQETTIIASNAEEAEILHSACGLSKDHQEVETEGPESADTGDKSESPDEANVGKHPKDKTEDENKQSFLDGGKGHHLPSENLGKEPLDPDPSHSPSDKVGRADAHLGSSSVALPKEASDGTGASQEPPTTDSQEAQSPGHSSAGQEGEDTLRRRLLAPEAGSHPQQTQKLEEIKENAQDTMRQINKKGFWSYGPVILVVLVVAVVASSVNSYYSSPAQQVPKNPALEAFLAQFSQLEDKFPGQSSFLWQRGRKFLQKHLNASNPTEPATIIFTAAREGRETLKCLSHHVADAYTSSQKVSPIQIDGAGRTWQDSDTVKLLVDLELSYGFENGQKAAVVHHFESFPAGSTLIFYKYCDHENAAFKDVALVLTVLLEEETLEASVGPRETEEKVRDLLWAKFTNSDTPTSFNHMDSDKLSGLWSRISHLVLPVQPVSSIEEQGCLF
Sequence of Fibroblast growth factor 10 (Homo sapiens) (O15520 whole entry, looked up): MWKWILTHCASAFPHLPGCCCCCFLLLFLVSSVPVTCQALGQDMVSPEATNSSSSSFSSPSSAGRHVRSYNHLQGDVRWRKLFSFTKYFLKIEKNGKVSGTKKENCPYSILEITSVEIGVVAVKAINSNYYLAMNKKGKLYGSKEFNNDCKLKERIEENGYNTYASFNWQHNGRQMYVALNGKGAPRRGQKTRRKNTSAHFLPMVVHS
Sequence of Epidermal growth factor receptor (Homo sapiens) (P00533 whole entry, looked up): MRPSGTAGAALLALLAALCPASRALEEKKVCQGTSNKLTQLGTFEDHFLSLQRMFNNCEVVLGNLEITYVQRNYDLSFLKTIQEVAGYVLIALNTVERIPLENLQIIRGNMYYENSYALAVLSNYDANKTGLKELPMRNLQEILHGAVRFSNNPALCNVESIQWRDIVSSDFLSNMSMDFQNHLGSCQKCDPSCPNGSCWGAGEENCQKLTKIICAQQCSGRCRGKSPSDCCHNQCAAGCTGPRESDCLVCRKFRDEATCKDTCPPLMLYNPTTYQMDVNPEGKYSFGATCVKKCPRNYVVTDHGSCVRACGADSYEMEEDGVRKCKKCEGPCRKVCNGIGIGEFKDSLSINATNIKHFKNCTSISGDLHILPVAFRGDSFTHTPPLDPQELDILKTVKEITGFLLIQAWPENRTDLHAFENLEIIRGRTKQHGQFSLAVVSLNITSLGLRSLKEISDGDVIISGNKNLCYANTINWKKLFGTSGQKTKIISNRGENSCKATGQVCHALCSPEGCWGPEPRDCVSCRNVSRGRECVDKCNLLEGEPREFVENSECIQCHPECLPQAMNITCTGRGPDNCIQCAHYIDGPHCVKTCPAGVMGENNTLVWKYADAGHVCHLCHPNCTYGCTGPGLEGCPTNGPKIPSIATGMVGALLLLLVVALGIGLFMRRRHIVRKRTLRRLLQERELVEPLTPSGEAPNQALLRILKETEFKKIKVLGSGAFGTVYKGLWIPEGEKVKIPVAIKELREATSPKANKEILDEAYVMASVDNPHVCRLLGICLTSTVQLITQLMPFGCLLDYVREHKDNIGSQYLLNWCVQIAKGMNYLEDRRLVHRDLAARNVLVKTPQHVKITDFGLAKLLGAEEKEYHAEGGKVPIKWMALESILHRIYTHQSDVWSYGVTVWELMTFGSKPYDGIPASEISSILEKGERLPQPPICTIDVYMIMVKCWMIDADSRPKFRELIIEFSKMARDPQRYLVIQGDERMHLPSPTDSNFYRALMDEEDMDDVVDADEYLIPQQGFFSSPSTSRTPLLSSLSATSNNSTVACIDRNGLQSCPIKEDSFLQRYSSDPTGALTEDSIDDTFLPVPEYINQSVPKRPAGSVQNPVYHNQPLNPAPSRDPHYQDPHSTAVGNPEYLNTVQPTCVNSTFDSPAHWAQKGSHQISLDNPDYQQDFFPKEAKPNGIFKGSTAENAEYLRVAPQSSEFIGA
Sequence of Follistatin-related protein 3 (Homo sapiens) (O95633 whole entry, looked up): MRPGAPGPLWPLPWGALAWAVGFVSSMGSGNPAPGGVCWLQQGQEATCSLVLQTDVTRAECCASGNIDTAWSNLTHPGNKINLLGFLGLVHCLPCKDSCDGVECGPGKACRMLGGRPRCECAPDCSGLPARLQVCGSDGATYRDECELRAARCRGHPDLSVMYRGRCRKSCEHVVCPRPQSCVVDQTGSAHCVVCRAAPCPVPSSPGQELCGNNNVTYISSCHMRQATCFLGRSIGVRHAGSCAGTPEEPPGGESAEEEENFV
Sequence of Neurogenic locus notch homolog protein 3 (Homo sapiens) (Q9UM47 whole entry, looked up): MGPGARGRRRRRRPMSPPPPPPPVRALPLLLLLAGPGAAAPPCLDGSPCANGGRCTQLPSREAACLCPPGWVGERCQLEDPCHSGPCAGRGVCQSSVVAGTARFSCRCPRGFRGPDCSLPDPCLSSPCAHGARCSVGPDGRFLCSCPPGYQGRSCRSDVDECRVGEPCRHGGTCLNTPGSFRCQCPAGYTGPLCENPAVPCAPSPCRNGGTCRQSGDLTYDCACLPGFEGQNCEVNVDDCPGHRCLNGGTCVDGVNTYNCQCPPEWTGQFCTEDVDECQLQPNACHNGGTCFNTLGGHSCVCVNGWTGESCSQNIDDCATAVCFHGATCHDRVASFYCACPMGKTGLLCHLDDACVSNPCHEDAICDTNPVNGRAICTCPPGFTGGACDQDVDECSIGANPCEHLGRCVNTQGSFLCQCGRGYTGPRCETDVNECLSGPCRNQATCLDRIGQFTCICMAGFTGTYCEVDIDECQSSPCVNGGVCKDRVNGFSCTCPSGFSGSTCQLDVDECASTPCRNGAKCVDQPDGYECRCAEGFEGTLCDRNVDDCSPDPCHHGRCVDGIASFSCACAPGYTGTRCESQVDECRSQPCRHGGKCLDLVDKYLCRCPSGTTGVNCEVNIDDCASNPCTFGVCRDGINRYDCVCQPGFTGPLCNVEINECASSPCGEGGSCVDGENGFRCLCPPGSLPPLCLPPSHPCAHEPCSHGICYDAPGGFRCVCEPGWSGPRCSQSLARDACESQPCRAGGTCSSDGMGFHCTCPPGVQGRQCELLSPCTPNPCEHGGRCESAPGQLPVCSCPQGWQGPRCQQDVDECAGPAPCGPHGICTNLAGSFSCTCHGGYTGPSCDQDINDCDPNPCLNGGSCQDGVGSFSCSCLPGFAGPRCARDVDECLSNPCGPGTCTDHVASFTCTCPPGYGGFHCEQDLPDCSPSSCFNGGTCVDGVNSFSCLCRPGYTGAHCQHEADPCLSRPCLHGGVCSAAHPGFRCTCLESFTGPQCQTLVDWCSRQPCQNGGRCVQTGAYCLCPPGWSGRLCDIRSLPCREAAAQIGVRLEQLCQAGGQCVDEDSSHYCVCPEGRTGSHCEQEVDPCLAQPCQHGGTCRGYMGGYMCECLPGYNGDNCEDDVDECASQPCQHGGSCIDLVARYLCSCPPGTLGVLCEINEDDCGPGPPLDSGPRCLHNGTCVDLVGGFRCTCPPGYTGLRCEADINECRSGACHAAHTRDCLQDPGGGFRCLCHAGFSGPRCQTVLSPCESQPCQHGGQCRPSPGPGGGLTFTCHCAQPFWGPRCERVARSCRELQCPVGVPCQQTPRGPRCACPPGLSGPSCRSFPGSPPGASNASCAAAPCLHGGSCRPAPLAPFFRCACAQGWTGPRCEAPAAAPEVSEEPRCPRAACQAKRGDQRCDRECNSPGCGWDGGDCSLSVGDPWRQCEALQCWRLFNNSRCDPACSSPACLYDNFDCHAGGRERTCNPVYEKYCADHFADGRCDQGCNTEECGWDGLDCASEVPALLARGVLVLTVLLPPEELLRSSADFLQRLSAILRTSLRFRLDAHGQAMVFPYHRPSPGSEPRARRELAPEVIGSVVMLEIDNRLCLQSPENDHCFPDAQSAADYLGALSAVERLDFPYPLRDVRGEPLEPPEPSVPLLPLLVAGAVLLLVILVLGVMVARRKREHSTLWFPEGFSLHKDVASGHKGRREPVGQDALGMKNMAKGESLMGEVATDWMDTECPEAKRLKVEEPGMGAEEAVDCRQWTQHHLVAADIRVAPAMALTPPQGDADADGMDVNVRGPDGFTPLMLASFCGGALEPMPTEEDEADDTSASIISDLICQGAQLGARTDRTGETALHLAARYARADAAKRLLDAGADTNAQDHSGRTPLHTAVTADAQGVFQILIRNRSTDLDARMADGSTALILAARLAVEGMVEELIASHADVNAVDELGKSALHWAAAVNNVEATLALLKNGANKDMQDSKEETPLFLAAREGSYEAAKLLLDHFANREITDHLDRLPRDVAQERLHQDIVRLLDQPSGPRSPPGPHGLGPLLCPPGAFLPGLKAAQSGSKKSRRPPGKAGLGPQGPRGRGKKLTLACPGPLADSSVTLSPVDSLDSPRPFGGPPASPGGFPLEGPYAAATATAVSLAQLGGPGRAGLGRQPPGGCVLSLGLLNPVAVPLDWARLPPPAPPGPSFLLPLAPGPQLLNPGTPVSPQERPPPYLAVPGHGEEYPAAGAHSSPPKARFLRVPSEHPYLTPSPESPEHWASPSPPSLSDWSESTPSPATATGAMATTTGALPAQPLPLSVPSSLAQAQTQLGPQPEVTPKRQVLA
Sequence of Dickkopf-related protein 1 (Homo sapiens) (O94907 whole entry, looked up): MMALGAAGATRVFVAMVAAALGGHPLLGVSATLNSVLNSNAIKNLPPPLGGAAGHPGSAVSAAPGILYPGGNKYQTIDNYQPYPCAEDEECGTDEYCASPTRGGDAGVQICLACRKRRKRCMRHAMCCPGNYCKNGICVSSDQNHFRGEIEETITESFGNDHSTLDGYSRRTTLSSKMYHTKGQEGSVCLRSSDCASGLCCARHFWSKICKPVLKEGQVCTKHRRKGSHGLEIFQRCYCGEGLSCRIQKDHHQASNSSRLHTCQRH

Row | SMILES | composite z-score [1] | z-score [2] | z-score [3] | z-score [4] | composite z-score [5] | z-score [6] | composite z-score [7] | composite z-score [8] | composite z-score [9] | composite z-score [10] | composite z-score [11] | composite z-score [12] | composite z-score [13] | z-score [14] | composite z-score [15] | composite z-score [16] | composite z-score [17] | composite z-score [18] | composite z-score [19] | composite z-score [20]
1 | O=C1[C@@]23C=C(Br)[C@H](C[C@@H]2COC3)[C@@]12CO2 | -0.186 | 0.108 (inactive) | -1.34 (inactive) | 0.0993 (inactive) | -0.498 | -1.39 (inactive) | -0.124 | 0.648 | 0.574 | -0.184 | 0.35 | -0.419 | -0.555 | 0.536 (inactive) | 0.266 | 0.638 | 0.566 | 0.514 | 0.449 | 0.262
2 | COc1ccc([Si](C)(C)[C@H]2[C@H](CCO)O[C@@]3(C(=O)N(Cc4ccccc4)c4ccc(N5CCOC5=O)cc43)[C@@H]2C)cc1 | 1.13 | 0.948 (inactive) | -0.0089 (inactive) | 16.7 (active) | 1.64 | 0.147 (inactive) | -0.0769 | 0.517 | 1.12 | -0.0152 | 0.821 | 0.0261 | -0.214 | -0.711 (inactive) | 0.977 | 0.411 | 0.398 | 0.277 | 0.0837 | 0.212
3 | C=C[C@@H](C)[C@H](O)c1ccc(OCCO)cc1 | -0.365 | 0.217 (inactive) | -0.297 (inactive) | -0.0577 (inactive) | 1.14 | -0.0261 (inactive) | -0.225 | -1.34 | -0.743 | -0.37 | -0.112 | -0.234 | 0.825 | -0.474 (inactive) | -1.57 | -1.25 | -2.14 | -1.71 | -1.5 | -1.57
4 | CC1(C)C(=O)C(c2ccccc2)=C2CN3C(=O)N(CCc4ccccc4)C(=O)C3(Cc3ccc(F)cc3)C=C21 (stereo not given) | -0.203 | 0.54 (inactive) | 0.921 (inactive) | 6.84 (inactive) | 2.52 | -2 (inactive) | 0.428 | -0.459 | 0.337 | 0.133 | 0.251 | 1.19 | 1.24 | -0.274 (inactive) | -0.236 | -0.556 | -0.554 | -0.0423 | -1.11 | 0.958
5 | O=C1C2C=CC(C(O)c3cc(C(F)(F)F)cc(C(F)(F)F)c3)N(Nc3ccccc3F)C2C(=O)N1c1ccccc1 (stereo not given) | 1.11 | 0.503 (inactive) | 0.854 (inactive) | 6.9 (inactive) | 3.19 | -1.99 (inactive) | 0.0655 | -0.989 | 1.07 | 0.0061 | 0.99 | 1.09 | 1.03 | 0.537 (inactive) | 0.223 | 0.708 | -0.855 | -0.19 | -0.795 | 0.37
6 | COCCOC(=O)N1C(=O)[C@@]2(c3cc(C#CC4(O)CCCCCC4)ccc31)[C@H](C(=O)N1CCN(c3ncccn3)CC1)[C@H]1C(=O)O[C@H](c3ccccc3)[C@H](c3ccccc3)N1[C@@H]2c1ccccc1OCCO | 1.2 | 2.56 (inactive) | 2.26 (inactive) | 7.55 (inactive) | 1.79 | -0.267 (inactive) | -0.0795 | 1.04 | 1.08 | 0.0436 | 1.27 | -0.0139 | -0.113 | -0.278 (inactive) | 0.864 | 1.29 | 0.906 | 1.29 | 1.32 | 0.521
7 | COCCCNC(=O)[C@@]1(c2ccc([N+](=O)[O-])cc2)CC(=O)N(CC23CC4CC(CC(C4)C2)C3)[C@@H]1c1ccc(CO)cc1I | 1.3 | 1.01 (inactive) | 1.08 (inactive) | 4.92 (inactive) | 1.75 | -0.254 (inactive) | 0.0283 | 0.26 | 0.341 | -0.183 | 1.02 | 0.541 | 0.847 | 3.68 (inactive) | -0.0432 | -0.115 | -0.392 | -0.36 | -0.15 | 0.126
8 | C=CCN1C(=O)[C@]2(O[C@H](CCO)[C@@H]([Si](C)(C)c3ccc(OC)cc3)[C@@H]2C)c2cc(N3C(=O)COc4ccccc43)ccc21 | 1.53 | 1.81 (inactive) | 0.0538 (inactive) | 32.6 (active) | 1.29 | 1.64 (inactive) | -0.192 | 0.679 | 0.763 | -0.12 | 0.529 | -0.113 | 0.33 | -3.03 (inactive) | 0.74 | 0.195 | 0.0364 | 0.4 | -0.207 | 0.378
9 | CN(C)CCCNC(=O)[C@@H]1c2ccccc2C(=O)N(C2CCCCC2)[C@H]1c1ccc(CO)cc1 | 1.55 | 0.154 (inactive) | -1.13 (inactive) | -1.02 (inactive) | 3.08 | 0.37 (inactive) | -0.118 | 0.98 | 1.03 | 0.251 | 1.37 | 0.229 | 0.11 | 1.39 (inactive) | 1.43 | 1.32 | 0.758 | 1.53 | 1.15 | 0.106
10 | [N-]=[N+]=NCc1ccccc1[C@H]1OC(c2ccc(OCCCO)cc2)=N[C@@]1(CCS(=O)(=O)c1ccccc1)C(=O)NCc1ccccc1 | 1.55 | 1.47 (inactive) | 0.431 (inactive) | 4.54 (inactive) | 3.11 | 1.28 (inactive) | 0.455 | 0.605 | 1.13 | 0.706 | 1.26 | 1.65 | 0.743 | 0.118 (inactive) | 1.06 | 1.29 | 0.333 | 0.819 | -0.0778 | 0.447
